Measured values as given in PubChem BioAssay (EPA / NIEHS).
Where “and” joins values, the source holds several entries; their conditions need not be identical. Equal entries are not always repeated. More than one record can exist for a structure, and the calls need not agree. Calls of active or inactive are those of the source. How the source made its calls: active means hit-call score of the fitted dose curve at least 0.9, where 1 is the maximum; inactive means score below 0.9.

Assay: ATG_MRE_CIS: Attagene CIS-FACTORIAL HepG2 Assay for human Metal Responsive Element (MRE) (AID 2282954)
Conditions: HepG2 MRE cis-reporter transcription, Attagene multiplex; actives raise or lower the signal
Description: ATG_CIS is a cell-based, multiplexed-readout assay that uses HepG2, a human liver cell line, with measurements taken at 24 hours after chemical dosing in a 24-well plate.ATG_MRE_CIS is one of 52 assay component(s) measured or calculated from the ATG_CIS assay. It is designed to make measurements of mRNA induction, a form of inducible reporter, as detected with fluorescence intensity signals by Reverse transcription polymerase chain reaction (RT-PCR) and Capillary electrophoresis technology.Data from the assay component ATG_MRE_CIS was analyzed into 1 assay endpoint. This assay endpoint, ATG_MRE_CIS, was analyzed with bidirectional fitting relative to DMSO as the negative control and baseline of activity. Using a type of inducible reporter, measures of mRNA for gain or loss-of-signal activity can be used to understand the reporter gene at the transcription factor-level as they relate to the gene MTF1. Furthermore, this assay endpoint can be referred to as a primary readout, because this assay has produced multiple assay endpoints where this one serves a reporter gene function. To generalize the intended target to other relatable targets, this assay endpoint is annotated to the dna binding intended target family, where the subfamily is zinc finger.
Human liver HepG2 cells are transiently transfected with multiple reporter transcription units (MRTUs) in 6-well plates using FuGene 6 reagent (Roche; 3 ml FuGene/1 mg DNA). The MRTU constructs are regulated by a cis-regulating element (promoter). […] A major difference between the CIS and TRANS system is that in CIS activities of endogenous TFs are measured, whereas the TRANS assay evaluates changes in activities of exogenous, chimeric NR-Gal4 proteins. […] At the end of 24 hour incubation, total RNA was isolated using TriZol reagent (Invitrogen). The isolated RNA is then reverse-transcribed using oligo(dT) primer and Mo-MLV reverse transcriptase (Invitrogen) with DNAse I (Ambion) treatment for 30 min. The one-tenth of the produced cDNA was amplified by PCR using Taq DNA polymerase (Invitrogen) and two reporter sequence-specific primers. The PCR products were fluorescently labeled by primer extension with 6-arboxyfluorescein (6-FAM) 5'-labeled reporter sequence-specific primer (2 min at 95 C, 20 s at 68 C and 10 min at 72 C) and these products were digested with 5U of HpaI (New England Biolabs) for 2h at 37 C. The fragments were purified using Qiaquick PCR columns (Qiagen), analyzed on an ABI 3130xL genetic analyzer (Applied Biosystems) with peak positions identified by using a set of X-rhodamine (ROX)-labeled MapMarker1000 molecular weight standards (BioVentures). The raw capillary electrophoresis data was processed using Attagraph software (Attagene).

Row | SMILES | outcome | AC50
1 | BrCCBr | inactive | 
2 | CNC(=O)O/N=C/C(C)(C)S(C)=O (stereo not given) | inactive | 
3 | ClC1(Cl)C2(Cl)C3(Cl)C4(Cl)C(Cl)(Cl)C5(Cl)C3(Cl)C1(Cl)C5(Cl)C24Cl (stereo not given) | inactive | 
4 | CC(C#N)CCC#N (stereo not given) | inactive | 
5 | c1ccc(N=NNc2ccccc2)cc1 |  | 100 µM (active)
6 | O=[N+]([O-])c1ccc(O)c([N+](=O)[O-])c1 | inactive | 
7 | O=S(=O)(c1ccc(Cl)cc1)c1ccc(Cl)cc1 |  | 101 µM (active)
8 | CC12CC1(C)C(=O)N(c1cc(Cl)cc(Cl)c1)C2=O (stereo not given) | inactive | 
9 | c1cc[c]([Hg][c]2ccccc2)cc1 |  | 14.4 µM (active)
10 | CCC(=O)C(CC(C)N(C)C)(c1ccccc1)c1ccccc1 (stereo not given) | inactive | 
11 | CCNc1nc(NC(C)(C)C)nc(SC)n1 |  | 118 µM (active)
12 | O=C1C2(Cl)C3(Cl)C4(Cl)C(Cl)(Cl)C5(Cl)C3(Cl)C1(Cl)C5(Cl)C24Cl (stereo not given) | inactive | 3.57 µM (active) and 16.2 µM (active)
13 | C[C@@H](Oc1ccc(Cl)cc1Cl)C(=O)O | inactive | 
14 | CCCCC(CC)CO[N+](=O)[O-] (stereo not given) | inactive | 
15 | COC(=O)Cc1ccccc1 | inactive | 
16 | CC(=O)OC(c1ccccc1)C(Cl)(Cl)Cl (stereo not given) | inactive | 
17 | CCOP(=O)(CN(CCO)CCO)OCC | inactive | 
18 | Cc1ccccc1N | inactive | 
19 | ClCc1cccnc1 |  | 45.9 µM (active)

Row | SMILES | outcome | AC50
20 | Cc1ccccc1C(=O)Nc1cccc(OC(C)C)c1 | inactive | 
21 | CCN(CC)C(=O)Cl | inactive | 
22 | COC[C@H](C)N(C(=O)CCl)c1c(C)csc1C | inactive | 
23 | O=Cc1cccc(Oc2ccccc2)c1 | inactive | 
24 | CC(=[OH+])/C=C(/C)[O-].CC(=[OH+])/C=C(/C)[O-].CC(=[OH+])/C=C(/C)[O-].[Fe] | inactive | 
25 | C[C@]12CCC(=O)C[C@@H]1CC[C@@H]1[C@@H]2CC[C@]2(C)[C@@H](O)CC[C@@H]12 | inactive | 87 µM (active) and 42.6 µM (active)
26 | CCSC(C)CC1CC(=O)C(C(CC)=NOC/C=C/Cl)=C(O)C1 (stereo not given) | inactive | 
27 | CC(=O)[O][Hg][c]1ccccc1 |  | 5.86 µM (active)
28 | CCC(C)c1cccc(C(C)CC)c1O (stereo not given) | inactive | 
29 | CC(C)C1CCC(Cc2ccc(Cl)cc2)C1(O)Cn1cncn1 (stereo not given) |  | 11 µM (active)
30 | CCOP(=S)(OCC)Oc1ccc(S(C)=O)cc1 (stereo not given) | inactive | 
31 | C[C@H]1O[C@@H](O[C@H]2[C@@H](O)C[C@H](O[C@H]3[C@@H](O)C[C@H](O[C@H]4CC[C@@]5(C)[C@H](CC[C@@H]6[C@@H]5CC[C@]5(C)[C@@H](C7=CC(=O)OC7)CC[C@]65O)C4)O[C@@H]3C)O[C@@H]2C)C[C@H](O)[C@@H]1O | inactive | 
32 | CCOC(=O)/C=C(C)/C=C/C[C@@H](C)CCCC(C)C |  | 174 µM (active)
33 | CC(C)(OO)c1ccccc1 | inactive | 
34 | COP(=S)(OC)Oc1c(Cl)cc(C)cc1Cl |  | 27.1 µM (active)
35 | O=C(Nc1ccc2[nH]ccc2c1)c1cc2cc(F)ccc2n1Cc1cccc(F)c1 |  | 11 µM (active)
36 | COP(=S)(OC)Oc1ccc(S(=O)(=O)N(C)C)cc1 |  | 69 µM (active)
37 | CN(C)N=O | inactive | 
38 | O=C(NCO)NCO | inactive | 
